Rows were chosen to be rich in hits. Some 21% of all compounds tested hit in one or more screens of this group.
IL-1B inflam inh – inflammasome signaling inhibition, IL-1 beta readout | THP-1 LPS/ATP IL-1B secretion, AlphaLISA, 16 h; hits give low values | activity change, % at 57.5 µM | hit rate 4.7% among 360,000; in the data active = activity change below about -50%; inconclusive = mostly about -30% to -49%; note: % is set by controls: 0 for no effect and ±100 for the full control effect
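Secreted IL-1B measured by AlphaLISA bead assay after 16 h compound exposure of THP-1 cells; compounds (final up to 57.5 uM) added 1 h before LPS (250 ng/mL) and ATP (1.25 mM) stimulation; lower signal means less secretion.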
ClpP mod – qHTS Assay for Activators of ClpP; purified B. subtilis ClpP, FRET peptide cleavage, 20 min; AID 651965, 2013; Potency, µM (series often up to 57.5 µM), for the others: at the highest dose activity change, negative = active; ATP-dependent Clp protease proteolytic subunit (Bacillus subtilis (strain 168)), P80244; hit rate 1.9% among 340,000; active = well fitted falling curve with a large enough effect; inconclusive = small, poorly fitted or top-dose-only effect; inactive = no such curve, though single readings can be large or run the other way; note: potency is the fitted concentration of half-maximal effect; the source files actives as falling curves though it sought activators and does not explain the sign; nearly all actives have a fitted effect of over 65% in size
Target sequence (P80244 whole entry, looked up): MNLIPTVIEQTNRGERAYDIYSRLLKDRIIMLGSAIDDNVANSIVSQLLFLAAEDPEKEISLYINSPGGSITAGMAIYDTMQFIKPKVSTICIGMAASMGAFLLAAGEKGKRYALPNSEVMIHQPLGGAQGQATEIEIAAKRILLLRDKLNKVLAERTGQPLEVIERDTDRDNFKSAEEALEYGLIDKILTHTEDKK
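Purified B. subtilis ClpP, 10 microg/mL final in Tris/HCl pH8 with KCl, BSA, glycerol and Tween-20, cleaved an Abz/nitrotyrosine-quenched decapeptide. Fluorescence (ex 320, em 430) was read at 0 and 20 min at room temperature. Delta was normalized to 5.8 microM ADEP and DMSO/no-enzyme controls.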
DT40 TDP1 no CPT – qHTS for Inhibitors of human tyrosyl-DNA phosphodiesterase 1 (TDP1): qHTS in cells in absence of CPT. DT40 Tdp1-/- hTDP1 cells, no CPT, ATP luminescence, 48 h. Potency, µM (top dose mostly 46.2 µM), inactives show at the highest dose activity change, negative = growth inhibition, most hits filed as inhibitors. hit rate 15% among 420,000; note: potency is the fitted concentration of half-maximal effect; % is set by controls: 0 for no effect and ±100 for the full control effect; nearly all actives have a fitted effect of over 55% in size
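Growth kinetics read by CellTiter-Glo luminescence after ≥48 hr at 37 °C. Cells: DT40 Tdp1-/- stably carrying human TDP1, 400 per well, compound exposure in the absence of CPT (DMSO vehicle).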
DRD3 antagonist – antagonists of human D3 dopamine receptor; P35462; D3R cells, DiscoveRx beta-arrestin luminescence, antagonist mode; hits give low values; max response, negative = inhibition, %; hit rate 2.5% among 360,000; AID 652054; in the data active = max response below about -50%; inconclusive = no clear call, values can overlap the other calls; note: % is set by controls: 0 for no effect and ±100 for the full control effect
Target sequence (P35462 whole entry, looked up): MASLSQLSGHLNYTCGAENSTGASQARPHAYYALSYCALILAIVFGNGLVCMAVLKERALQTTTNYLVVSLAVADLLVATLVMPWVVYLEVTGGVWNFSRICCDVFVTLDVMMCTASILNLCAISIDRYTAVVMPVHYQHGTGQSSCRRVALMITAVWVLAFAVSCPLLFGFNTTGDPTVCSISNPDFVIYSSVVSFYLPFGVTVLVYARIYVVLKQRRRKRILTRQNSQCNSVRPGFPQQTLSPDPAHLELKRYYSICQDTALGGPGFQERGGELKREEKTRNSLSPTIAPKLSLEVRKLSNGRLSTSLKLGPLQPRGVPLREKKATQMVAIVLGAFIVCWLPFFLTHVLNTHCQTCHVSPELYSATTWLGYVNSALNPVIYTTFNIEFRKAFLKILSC
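Cells expressing the human receptor were seeded at 1500 cells/well, incubated overnight at 37 degrees C in 5% CO2, then exposed to library compounds with dopamine controls for 90 minutes at 37 degrees C before luminescent detection.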
DT40 TDP1 CPT – growth inhibition of DT40 Tdp1-/-;hTDP1 cells with camptothecin (screen for TDP1 inhibitors); chicken DT40 Tdp1-/-;hTDP1 cells + 20 nM CPT, ATP luminescence, 48 h; Potency, µM (series often up to 46.2 µM), without a hit: at the top dose activity change, negative = growth inhibition, most hits filed as inhibitors; hit rate 12% among 420,000; AID 686979; note: potency is the fitted concentration of half-maximal effect; % is set by controls: 0 for no effect and ±100 for the full control effect; nearly all actives have a fitted effect of over 55% in size
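Cell growth measured by CellTiter-Glo luminescence after a minimum 48 h, 37 C compound exposure with 20 nM CPT in Tdp1-knockout DT40 cells stably expressing hTDP1, seeded 400/well; qHTS titration format.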
DRD3 agonist – D3 dopamine receptor (human) agonism; P35462; D3R DiscoveRx beta-arrestin cells, luminescence, 90 min; max activation, %; hit rate 0.58% among 410,000; in the data active = max activation above about 30%; note: 0% is about no effect
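Cells at 1500/well, incubated overnight, then treated with pinned compounds (dopamine as control) for 90 min at 37 degrees C. DiscoveRx reagent added for 30 - 60 minutes at room temperature; luminescence read.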
* = called active by the depositor; ? = inconclusive; / = not tested or not shown. Unless noted, calls come from the whole dose curve; as a rule, active = well fitted inhibition curve with a large enough effect; inconclusive = small, poorly fitted or top-dose-only effect; inactive = flat fitted curve, though single readings scatter.

SMILES	IL-1B inflam inh	ClpP mod	DT40 TDP1 no CPT	DRD3 antagonist	DT40 TDP1 CPT	DRD3 agonist
CN(C)CCNC(=O)c1cc2c(s1)-c1ccccc1OC2	-23	5%	?	-81*	16µM*	-13
CSc1ccc(/C=C2\C=Cc3cc([N+](=O)[O-])ccc32)cc1	/	1%	16µM*	/	11µM*	/
COc1ccc(/C=N\NC(=O)c2cc(O)c(O)c(O)c2)cc1COc1ccc(C(=O)OCC(C)C)cc1	58	-2%	21µM*	37	?	1
COc1ccc(N(Cc2nnc3n2CCCCC3)C(=O)Nc2cccc(C)c2)cc1Cl	/	0%	10%	/	0%	3
COc1cc(NC(=O)Cn2c(SCc3ccc(F)cc3)nc3cccnc32)cc(OC)c1	/	?	-23%	/	-10%	-3
O=C(NCC1CCN(c2ccc(S(=O)(=O)N3CCOCC3)cc2)CC1)Nc1ccccc1	0	/	23µM*	9	?	5
CCc1cccc(NC(=O)c2sc3nc4n(c(=O)c3c2C)CCC4)c1	5	-5%	?	-5	?	6
Cc1cccc(C(O)c2ncc(-c3ccccc3)[nH]2)c1C (configuration not stated)	-9	-1%	-23%	-30	18µM*	-11
Cc1cc(C(F)(F)F)nn2cnnc12	-1	/	5%	-3	-4%	23
COc1ccc(OC)c(CC(=O)Nc2ccc3c(c2)CCC3)c1	0	/	-26%	-17	-4%	-6
N#CC12COC3(CCCCC3C1(C#N)C#N)OC2=N (configuration not stated)	-21	-2%	2.6µM*	-20	2.3µM*	-7
CC(C)(C)n1nnnc1C(c1cccnc1)N1CCN(C2CCCCC2)CC1 (configuration not stated)	8	1%	2%	-14	-1%	2
Cc1[nH]c2ccccc2c1C(=O)COC(=O)c1ccccc1O	-1	3.5µM*	-27%	7	-2%	0
CN(C)S(=O)(=O)c1cccc(NC(=O)CCc2c[nH]c3ccccc23)c1	13	0%	?	2	?	-3
CNS(=O)(=O)c1cn(CC(=O)Nc2ccc(F)cc2F)cc1S(=O)(=O)NC	/	0%	-11%	/	-12%	-3
C=CCNC(=O)c1cn(CC)c2cc(N3CCN(C(=O)c4ccco4)CC3)c(F)cc2c1=O	-11	4%	15µM*	34	23µM*	3
Cc1cccc(NC(=O)CNC(=O)[C@H]2O[C@@H](n3cnc4c(N)ncnc43)[C@H](O)[C@@H]2O)c1C	0	-1%	1%	9	17%	5
CCOC(=O)c1c(NC(=O)CSc2nc3ccc(C)cc3[nH]2)sc2c1CC(C)(C)NC2(C)C	-85*	-5%	?	?	?	-9
CCOc1ccc(N=C2NC(=O)SC2CC(=O)OC)cc1 (configuration not stated)	29	/	-10%	8	-3%	1
COc1ccc(-n2ncc3c(NCCCOC(C)C)ncnc32)cc1	/	?	?	/	?	0
Cc1sc(NC(=O)CN(Cc2ccc(F)cc2)C(=O)C(C)C)c(C(N)=O)c1C	?	5%	2.3µM*	6	3.7µM*	5
COc1cccc(C(=O)Nc2cccc(NC(=O)c3ccccc3Cl)c2)c1	?	1%	?	-8	?	-2
COc1ccc(N2COC3c4cccc5cccc(c45)C32)cc1 (configuration not stated)	-10	7%	8.2µM*	-14	5.8µM*	0
Cc1ccc(/C=N/NC(=O)NC23CC4CC(CC(C4)C2)C3)o1	-2	0%	-29%	20	-3%	1
C/C=C(\C)C(=O)OC(C)(C)[C@H]1Cc2cc3ccc(=O)oc3cc2O1	-22	4%	?	-13	23µM*	-6
SMILES	IL-1B inflam inh	ClpP mod	DT40 TDP1 no CPT	DRD3 antagonist	DT40 TDP1 CPT	DRD3 agonist
COc1ccc(S[C@@H](CCN2CC[C@H](NC(=O)OCc3ccccc3)CCC2=O)c2ccccc2)cc1	-53*	0%	23µM*	0	18µM*	-28
Cc1ccc(C(=O)N2CCN(c3ccc(C(F)(F)F)cn3)CC2)o1	-2	-14%	?	15	?	1
COc1cccc(C2CC(=O)C3=C(C2)Nc2ccccc2N(C(=O)CCC(=O)O)C3c2ccc(F)cc2)c1 (configuration not stated)	-10	/	-29%	3	4%	-7
CCC[C@H]1COCCS(=O)(=O)N1Cc1ccc(Br)cc1	/	-3%	11µM*	/	?	/
Cc1cc(C(=O)N(C)CC(=O)Nc2ccc(Cl)c(C(F)(F)F)c2)no1	-10	-3%	16µM*	-9	-26%	-5
CCCOc1cc(N(CC)CC)ccc1/C=C(/C#N)c1nc2ccc(C)cc2[nH]1	-2	-1%	13µM*	-24	21µM*	-9
C/[N+]([O-])=C\c1cccc(OCCN2CCN(c3ncc(C(F)(F)F)cc3Cl)CC2)c1	-51*	/	?	-14	-8%	4
Cc1ccc(S(=O)(=O)CCSc2nc(C)cc(C(F)(F)F)c2C#N)cc1	-101*	-3%	?	-2	?	4
COc1cc(/C=C2\CCC/C(=C\c3ccc(O)c(OC)c3)C2=O)ccc1O	-95*	-1%	8.2µM*	13	7.1µM*	-7
COCCNC(=O)c1ccc(CN2CCc3ccccc3C2)cc1	20	/	4%	?	-6%	-15
Cc1onc(C(=O)N2CCN(C(c3ccccc3)c3ccccc3)CC2)c1[N+](=O)[O-]	-99*	1%	?	8	?	3
CCCCC(=O)Nc1c(-c2ccc(OC)c(OC)c2)c(=O)c2ccccc2n1C	-4	-2%	28%	0	-10%	1
Cc1cc(Br)ccc1NC(=O)c1cc2c(=O)n(C)c3cc(Cl)ccc3c2s1	/	-12%	?	/	?	-13
CCOc1ccc(NC(=O)CSc2ccc3nnc(-c4cccnc4)n3n2)cc1	-5	-1%	?	-7	-12%	1
CCN1CCN(c2cc(C(C)C)nc3c(-c4ccccc4)c(C)nn23)CC1	/	/	21µM*	-26	12µM*	-18
CN(C(=O)COc1ccc(C(C)(C)C)cc1)C1CCS(=O)(=O)C1 (configuration not stated)	35	0%	-19%	-64*	-23%	-6
O=C(NCc1ccc(Cl)cc1)c1ccc2oc(=O)n(Cc3ccccc3)c2c1	/	-2%	?	/	21µM*	3
COc1ccccc1[N+](=O)[O-]	-1	0%	9%	24	-11%	11
